We go through 13 compounds from PubChem BioAssay.

Assay [1] relates to XIP peptide (Xip251-270) binding. Kind of assay: XIP fragment 251-270 binding compounds – biochemical, small-molecule microarray, fluorescence 635/667 nm, 0.1 µg/mL protein, primary screen (AID 1182). The conditions noted are these: fluorescent protein binding, 635 nm, higher = more signal, called active from +8 up or from −8 down.
The next assay relates to XIP peptide (Xip251-270). Kind of assay: compounds binding XIP fragment 251-270 – biochemical, small-molecule microarray, fluorescence 635/667 nm, 0.5 µg/mL protein, primary screen (AID 1183). The conditions noted are these: fluorescence 635 nm, higher = more signal.
Assay [2] in a line: blood-stage malaria parasite viability loss – strain 3D7, DAPI fluorescence, 100 nL, primary screen (AID 1184).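 Note: parasites grown inside human red blood cells in medium with human serum.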 The settings on record: P. falciparum 3D7 growth, 3 d, higher = more signal.
Assay [3] has as its target Homeobox protein Hox-A13 (Mus musculus) (UniProt Q62424). Put plainly: disruptors of Hoxa13 oligonucleotide interaction – biochemical, fluorescence polarization, labeled oligonucleotide, primary screen (AID 1185). The conditions noted are these: Hoxa13:DNA binding, 15 min, higher = more signal, called active from +8 up or from −8 down. A general note: Polarisation of emitted light reports the rotation of a fluorescent probe.

Assay [4] in a line: blockers of DNA damage checkpoint Chk1 activation – imaging, HeLa, hydroxyurea, phospho-Chk1 antibody, percent positive cells, primary screen (AID 1186). The conditions noted are these: hydroxyurea-induced phospho-Chk1 immunofluorescence imaging, higher = more signal.
The nature of assay [5]: blockers of DNA damage checkpoint Chk1 activation – imaging, HeLa, hydroxyurea, phospho-Chk1 nuclear intensity, primary screen (AID 1187). The conditions noted are these: hydroxyurea-induced phospho-Chk1 immunofluorescence imaging, higher = more signal.

Active and inactive are the calls of the source. Unless noted, the rule behind the calls is not given here.

Homeobox protein Hox-A13 (Mus musculus), sequence (Q62424 whole entry, looked up): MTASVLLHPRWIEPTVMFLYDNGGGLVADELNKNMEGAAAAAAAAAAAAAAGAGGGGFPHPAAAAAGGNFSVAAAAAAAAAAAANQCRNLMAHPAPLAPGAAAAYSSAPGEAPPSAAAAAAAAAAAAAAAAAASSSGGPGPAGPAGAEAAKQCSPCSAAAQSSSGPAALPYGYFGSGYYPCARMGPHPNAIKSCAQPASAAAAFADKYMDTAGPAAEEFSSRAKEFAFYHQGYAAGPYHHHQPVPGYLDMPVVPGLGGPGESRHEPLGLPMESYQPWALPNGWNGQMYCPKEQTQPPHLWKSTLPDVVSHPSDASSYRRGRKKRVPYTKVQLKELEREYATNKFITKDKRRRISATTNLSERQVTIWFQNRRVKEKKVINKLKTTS

For the compound `O=C(NCC(F)(F)F)[C@@H]1c2ccccc2C(=O)N(Cc2ccccc2C(F)(F)F)[C@H]1c1ccc(CO)cc1`, the composite z-score in assay [1] was 0.774 (inactive); in the assay with XIP peptide (Xip251-270) it was 0.374. In addition, the z-score in assay [2] was -0.485; in assay [3] it was -2.95 (inactive); in assay [4], 0.0364 (inactive); in assay [5], -0.0409 (inactive).
`COCCOC(=O)N1C(=O)[C@@]2(c3cc(C#CC4=CCCCC4)ccc31)[C@H](c1ccc(O)cc1)N1[C@H](c3ccccc3)[C@H](c3ccccc3)OC(=O)[C@H]1[C@@H]2C(=O)N1CCN(c2ncccn2)CC1`: the composite z-score is -0.0719 (inactive) in assay [1] and 0.306 with XIP peptide (Xip251-270). The z-score in assay [2] is 0.145; in assay [3], -0.674 (inactive); in assay [4] it was -0.231 (inactive); in assay [5] it was -0.758 (inactive).
As for `CN1C(=O)C2C=CC(C(O)c3cccc(O)c3)N(Nc3ccccc3)C2C1=O` (stereo not drawn), the values for the composite z-score (in assay [1]; with XIP peptide (Xip251-270)) were -0.252 (inactive) and -0.0631, respectively. For the same compound, the z-score in assay [2] was 0.655; in assay [3] it was -0.751 (inactive); in assay [4] it was 0.0011 (inactive); in assay [5] it was 0.118 (inactive).
In the case of `CCCCN1CC=CC23O[C@@H]4/C=C\CCC(C)OC(=O)C4[C@H]2C(=O)N(C(CO)C(C)C)[C@@H]3C1=O` (stereo partly drawn), the figures for the composite z-score (in assay [1]; with XIP peptide (Xip251-270)) were 0.743 (inactive) and 0.844, respectively. The z-score in assay [2] is -0.36; in assay [3] it was -5.09 (inactive); in assay [4], -0.428 (inactive); in assay [5] it was -0.543 (inactive).
On to `C=C(C)[C@@H]1CC=C(C(O)C2C=CC3C(=O)N(c4ccccc4)C(=O)C3N2Nc2ccccc2F)CC1` (stereo partly drawn), for which the composite z-score in assay [1] was 0.301 (inactive); in the assay on XIP peptide (Xip251-270) it was 0.656. Further, the z-score was -0.282 in assay [2], -1.52 (inactive) in assay [3], 0.749 (inactive) in assay [4] and 0.372 (inactive) in assay [5].
For the compound `CCOC(=O)C[C@H]1[C@H](OC(=O)c2ccccc2-c2ccccc2)[C@@H](NC(=O)C2CCCCC2)c2cc(OCCCO)ccc2N1C(=O)Cc1ccc(OC)cc1`, the composite z-score is 0.0141 (inactive) in assay [1] and 0.333 in the assay with XIP peptide (Xip251-270). For the same compound, the z-score in assay [2] is 0.273; in assay [3] it was -3.62 (inactive); in assay [4], -0.0021 (inactive); in assay [5] it was 0.223 (inactive).
For the compound `CC[C@H]1C2=C3C(CC[C@H]4C(OCc5ccc(F)cc5C(F)(F)F)OC[C@](C)([C@@H]34)N(C(=O)OC(C)(C)C)C2)C(COC)C1COC` (stereo partly drawn), the values for the composite z-score (in assay [1]; in the assay with XIP peptide (Xip251-270)) were 0.716 (inactive) and -0.379, respectively. The z-score in assay [2] is 0.133; in assay [3] it was -1.11 (inactive); in assay [4], 0.645 (inactive); in assay [5] it was 0.217 (inactive).
`CC(C)(C)OC(=O)CC[C@]1(C(=O)NCc2ccccc2)N=C(c2ccc(OCCCO)cc2)O[C@H]1c1ccccc1CN=[N+]=[N-]`: the composite z-score is 0.333 (inactive) in assay [1] and 0.688 in the assay with XIP peptide (Xip251-270). Further, the z-score in assay [2] is -2.39; in assay [3], -1.28 (inactive); in assay [4], -0.654 (inactive); in assay [5], -0.865 (inactive).
`C=C(C)c1cc2c(c(CCCCCC)n1)[Si](C(C)C)(C(C)C)OC2`: the composite z-score in assay [1] is -0.525 (inactive); with XIP peptide (Xip251-270) it was -0.115. In addition, the z-score was -0.631 in assay [2], -1.76 (inactive) in assay [3], 0.213 (inactive) in assay [4] and 1.53 (inactive) in assay [5].
As to `COC(=O)[C@@]1(Cc2ccc(F)cc2)[C@H]2c3cc(C(=O)N4CCCC4)n(CCc4ccc(O)c(O)c4)c3C[C@H]2CN1C(=O)c1ccccc1`, the figures for the composite z-score (in assay [1]; in the assay with XIP peptide (Xip251-270)) were 1.19 (inactive) and -0.892, respectively. The z-score in assay [2] is -1.47; in assay [3], -4.67 (inactive); in assay [4], 0.333 (inactive); in assay [5], 0.303 (inactive).
For `OCC1CC(c2ccccc2)=NO1` (stereo not drawn), the figures for the composite z-score (in assay [1]; in the assay with XIP peptide (Xip251-270)) were -0.336 (inactive) and -0.118, respectively. Further, the z-score was 0.308 in assay [2], 0.0368 (inactive) in assay [3], -0.582 (inactive) in assay [4] and -0.0558 (inactive) in assay [5].
As to `C=CCC(OC(C)=O)[C@@H]1[C@@H](N(Cc2ccc(-c3cccc(C(F)(F)F)c3)o2)C(=O)c2ccc(-c3ccccc3)cc2)c2cc(OCCCO)ccc2N1C(=O)c1ccc2ccccc2n1` (stereo partly drawn), the values for the composite z-score (in assay [1]; in the assay with XIP peptide (Xip251-270)) were -0.211 (inactive) and -0.102, respectively. The z-score in assay [2] was -0.746; in assay [3] it was -1.33 (inactive); in assay [4] it was 0.768 (inactive); in assay [5] it was 0.615 (inactive).
Consider `COCCOC(=O)N1C(=O)[C@@]2(c3cc(C#CC4=CCCCC4)ccc31)[C@H](c1ccc(OCCO)cc1)N1[C@H](c3ccccc3)[C@H](c3ccccc3)OC(=O)[C@H]1[C@@H]2C(=O)NC[C@H](O)c1ccccc1`, for which the values for the composite z-score (in assay [1]; in the assay on XIP peptide (Xip251-270)) were 0.575 (inactive) and 0.622, respectively. Also, the z-score in assay [2] was -2.1; in assay [3], 1.86 (inactive); in assay [4] it was 0.107 (inactive); in assay [5], 0.576 (inactive).
